Most compounds without a hit are left out; they make up all but 3.2% or so of the library.
Mcl1-Noxa inh: disrupts binding of human Mcl-1 to Noxa peptide; 1.5% of 220,000 active; TR-FRET Mcl-1/Noxa peptide binding, 2 h; Q07820; inhibition, % at 21.7 µM;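 active = compounds that cut the protein-peptide binding signal by more than 50% relative to plate controls in a single-dose test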;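 note: His-tagged Mcl-1 with rhodamine Noxa BH3 peptide and terbium anti-His antibody; 0% = Mcl-1 plus Noxa peptide wells and 100% = peptide-only wells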
Bim-Mcl-1: disrupts Bim peptide binding to human Mcl-1; AID 1009; 0.1% of 190,000 active; Q07820; Bead-based flow cytometry, Bim peptide-Mcl-1 binding; inhibition, % at 10 µM; in the data active = inhibition above about 40%;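 note: 0% = no compound tracer wells and 100% = peptide blocker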
14-3-3 Bad inh: disrupts binding of bovine 14-3-3 zeta to phospho-Bad peptide; P63103; TR-FRET 14-3-3zeta/Dy647-pBad peptide displacement, 1 h; inhibition, % at 21.7 µM; 0.71% of 220,000 active; AID 781;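 active = inhibition above about 70%, limit read from the data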;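 note: 0% = full 14-3-3 plus peptide FRET controls and 100% = background without 14-3-3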
Mcl1 Bid PPI: Mcl-1/Bid interaction inhibition; Q07820; TR-FRET Mcl-1/Bid-Dy647 peptide binding, 1536-well; inhibition, % at 21.7 µM; 0.97% of 220,000 active; AID 1021;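 active = compounds that cut the binding signal by more than half at the single screening dose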;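 note: His-tagged Mcl-1 with europium anti-His antibody binding Bid BH3 peptide; 0% = Mcl-1 plus peptide wells and 100% = peptide-only wells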
NCF1 inh: p47phox (human) inhibition; p47phox/p22phox peptide binding, fluorescence polarization, 2 h; inhibition, % at 24.7 µM; 0.53% of 220,000 active; AID 1274;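 active = inhibition above about 30%, limit read from the data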;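 note: 0% = p47phox with labelled peptide and 100% = labelled peptide alone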
Target sequence (P14598 whole entry, looked up): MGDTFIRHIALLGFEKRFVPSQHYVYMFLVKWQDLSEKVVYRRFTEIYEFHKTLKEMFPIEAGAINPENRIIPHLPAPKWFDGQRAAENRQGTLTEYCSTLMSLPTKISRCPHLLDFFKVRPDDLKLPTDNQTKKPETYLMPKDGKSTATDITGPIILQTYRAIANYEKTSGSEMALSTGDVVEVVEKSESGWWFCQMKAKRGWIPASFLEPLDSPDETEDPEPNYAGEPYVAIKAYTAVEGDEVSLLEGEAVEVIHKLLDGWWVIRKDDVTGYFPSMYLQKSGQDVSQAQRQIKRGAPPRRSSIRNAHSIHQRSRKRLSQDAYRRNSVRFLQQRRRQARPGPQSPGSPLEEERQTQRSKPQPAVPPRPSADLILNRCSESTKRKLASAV
Numbers without * were called inactive; [ ] = remark or other dose.

COc1ccc(CN(C(=O)c2ccc3c(c2)OCCO3)C(C(=O)NC2CCCCC2)c2ccc3ncccc3c2)cc1 (centres undefined) was read as Mcl1-Noxa inh -1.2, Bim-Mcl-1 0.0, 14-3-3 Bad inh -1.6, Mcl1 Bid PPI 1.7 and NCF1 inh -18.1.
For CCOC(=O)c1[nH]cnc1C(=O)Nc1ccncc1 the results were Mcl1-Noxa inh -11.1, Bim-Mcl-1 -1.0, 14-3-3 Bad inh 2.9, Mcl1 Bid PPI 83.4* and NCF1 inh 12.4.
`O=C(O)CCc1ccc(-c2ccc(Cl)cc2)o1` gave Mcl1-Noxa inh 17.9, Bim-Mcl-1 -2.0, 14-3-3 Bad inh -2.3, Mcl1 Bid PPI 94.7* and NCF1 inh -12.1.
CCN(CC)C(=S)SC1CCCCN(C(=O)c2ccc(F)cc2)C1=O (centres undefined) was read as Mcl1-Noxa inh -1.4, Bim-Mcl-1 0.0, 14-3-3 Bad inh -8.3, Mcl1 Bid PPI -35.1 and NCF1 inh -6.0.
`SC(COCc1ccccc1)CN1CCN(Cc2ccc3c(c2)OCO3)CC1` (centres undefined) gave Mcl1-Noxa inh -5.0, Bim-Mcl-1 -1.0, 14-3-3 Bad inh 13.1, Mcl1 Bid PPI -55.0 and NCF1 inh -7.7.
For C=CCNC(=O)/C(C#N)=C/c1cn(-c2ccccc2)nc1-c1ccc(OC)c([N+](=O)[O-])c1 the results were Mcl1-Noxa inh 15.2, Bim-Mcl-1 -4.0, 14-3-3 Bad inh 28.6, Mcl1 Bid PPI 58.3* and NCF1 inh 10.6.
For Nc1ccc(Br)cc1-c1nc2ccccc2[nH]c1=O the results were Mcl1-Noxa inh -9.8, Bim-Mcl-1 0.0, 14-3-3 Bad inh 3.8, Mcl1 Bid PPI -19.7 and NCF1 inh -14.6.
`O=Cc1sc(N2CCOCC2)nc1-c1ccccc1` gave Mcl1-Noxa inh 22.6, Bim-Mcl-1 1.0, 14-3-3 Bad inh -3.5, Mcl1 Bid PPI -19.3 and NCF1 inh 12.4.
Screening Cc1cc(=O)oc2cc(OCC(=O)Nc3cccc(S(=O)(=O)N(C)C)c3)ccc12 returned Mcl1-Noxa inh -47.1, Bim-Mcl-1 -4.0, 14-3-3 Bad inh 24.6, Mcl1 Bid PPI 12.8 and NCF1 inh 31.0*.
CCCN(CCC)C(=O)CSc1nc2n[nH]c(C)c2c(=N)n1-c1ccc(OCC)cc1 was read as Mcl1-Noxa inh -4.4, Bim-Mcl-1 -6.0, 14-3-3 Bad inh -2.0, Mcl1 Bid PPI -33.2 and NCF1 inh -0.7.
For O=c1cc(O)c2sc(Nc3ccc(F)c(Cl)c3)nc2[nH]1 the results were Mcl1-Noxa inh 52.8*, Bim-Mcl-1 3.0, 14-3-3 Bad inh -22.4, Mcl1 Bid PPI -94.0 and NCF1 inh -46.2.
For CC[N+]1(CC(O)COC2CC(C)CC(C)(C)C2)CCOCC1 (centres undefined) the results were Mcl1-Noxa inh 1.3, 14-3-3 Bad inh 9.0, Mcl1 Bid PPI -4.1 and NCF1 inh -3.1.
`O=C(O)CCCN1C(=O)/C(=C/C=C/c2ccco2)SC1=S` gave Mcl1-Noxa inh 94.3*, 14-3-3 Bad inh 75.7*, Mcl1 Bid PPI 34.2 and NCF1 inh -63.5.
`CCN(C(=O)CSc1nc2ccccc2c(=O)n1C(C)COC)C1CCS(=O)(=O)C1` (centres undefined) gave Mcl1-Noxa inh 12.4, Bim-Mcl-1 -3.0, 14-3-3 Bad inh -5.5, Mcl1 Bid PPI -8.7 and NCF1 inh -3.8.
Screening Cc1cccc2nc(-c3ccccc3)nc(N[C@@H](CO)c3ccccc3)c12 returned Mcl1-Noxa inh 13.3, Bim-Mcl-1 -3.0, 14-3-3 Bad inh 76.0*[fluorescence artefact?], Mcl1 Bid PPI 2.6 and NCF1 inh -19.2.
Screening CN(C(=O)CSc1cc(C(=O)c2nccn2C)c2ccccc2n1)c1ccccc1 returned Mcl1-Noxa inh 21.9, 14-3-3 Bad inh 6.0, Mcl1 Bid PPI -10.8 and NCF1 inh 8.6.
`CC(=O)OCCn1c2nc(=O)[nH]c(=O)c-2nc2cc(C)c(C)cc21` gave Mcl1-Noxa inh 14.3, 14-3-3 Bad inh 64.0, Mcl1 Bid PPI 96.4* and NCF1 inh -29.9.
O=S(=O)(/C=C/c1ccccc1)NCc1ccccc1Cl was read as Mcl1-Noxa inh -13.0, Bim-Mcl-1 -6.0, 14-3-3 Bad inh -5.6, Mcl1 Bid PPI -26.6 and NCF1 inh 0.0.
Nc1ccc(Br)c2c1C(=O)c1ccccc1C2=O was read as Mcl1-Noxa inh 35.9, Bim-Mcl-1 1.0, 14-3-3 Bad inh 6.8, Mcl1 Bid PPI -4.8 and NCF1 inh 36.8*.
Screening Cc1ccc(-c2nc(Nc3ccc(N4CCOCC4)cc3)c3ccccc3n2)cc1 returned Mcl1-Noxa inh 64.0*, 14-3-3 Bad inh 0.7, Mcl1 Bid PPI -52.0 and NCF1 inh -22.4.
